Compounds with a hit are over-represented: about 3.2% of the library has one in this group of screens.
Tb PYK inh – qHTS of Trypanosoma Brucei Inhibitors | pyruvate kinase (Trypanosoma brucei), Q57TT1 | TbPYK enzyme, Kinase-Glo Plus ATP luminescence, 45 min | AID 624173, 2012 | actives 0.12% (n = 410,000) | Potency, µM (series often up to 76.8 µM), without a hit: at the highest dose activity, negative = inhibition, usual class: inhibitors; further: nearly all actives have a fitted effect of over 50% in size
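Quantitative HTS: titrated library compounds versus trypanosomal pyruvate kinase in TEA buffer (pH 7.2) containing KCl, MgCl2, BSA and Tween-20. Reactions were initiated with ADP, 130 uM final. Kinase-Glo Plus luminescence was read after 45 min at RT.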
Sm TGR block – qHTS Assay for the Inhibitors of Schistosoma Mansoni Peroxiredoxins; Potency, µM (highest dose often 114 µM), for inactives: top-dose activity change, negative = inhibition, most hits filed as inhibitors; AID 485364, 2010; purified TGR, DTNB reduction, TNB absorbance 405 nm; Schistosoma mansoni thioredoxin glutathione reductase (TGR), Q962Y6; actives 3% (n = 360,000); further: nearly all actives have a fitted effect of over 60% in size
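First, TGR (20 nM dispensed) and NADPH were mixed with compound. Second, a 15 min room-temperature incubation followed. Third, further NADPH and then DTNB were added to start the reaction. Finally, TNB absorbance was monitored kinetically.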
LmPK inhibitor – qHTS Assay for Inhibitors of Leishmania Mexicana Pyruvate Kinase (LmPK). purified LmPK, Kinase-Glo ATP luminescence, 1 h. Potency, µM (doses to about 57.5 µM), for inactives: at the top dose activity change, negative = inhibition, usual class: inhibitors. actives 0.37% (n = 290,000)
Target sequence (Q27686 whole entry, looked up): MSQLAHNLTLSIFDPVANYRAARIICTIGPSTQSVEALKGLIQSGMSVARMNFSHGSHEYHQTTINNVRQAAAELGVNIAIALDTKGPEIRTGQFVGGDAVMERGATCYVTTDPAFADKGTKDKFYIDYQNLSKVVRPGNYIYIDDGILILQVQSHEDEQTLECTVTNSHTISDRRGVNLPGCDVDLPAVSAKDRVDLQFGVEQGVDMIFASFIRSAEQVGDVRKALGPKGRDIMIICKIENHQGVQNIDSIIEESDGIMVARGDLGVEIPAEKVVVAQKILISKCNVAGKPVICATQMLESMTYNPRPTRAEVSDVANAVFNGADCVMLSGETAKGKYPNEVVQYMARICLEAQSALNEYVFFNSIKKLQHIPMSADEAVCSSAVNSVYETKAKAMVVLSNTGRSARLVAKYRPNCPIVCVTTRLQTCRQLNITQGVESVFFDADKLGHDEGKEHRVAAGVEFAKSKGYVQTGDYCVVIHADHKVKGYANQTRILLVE
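Kinase-Glo luminescence read after 1 h RT reaction of 0.1 nM LmPK with 0.5 mM PEP and 0.1 mM ADP. Activity scaled between uninhibited and enzyme-free controls.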
RE007 growth inh – qHTS Assay for Inhibitors of the HIV-1 protein Vpr; S. pombe RE007 Vpr strain, BacTiter-Glo ATP luminescence, 24 h; Potency, µM (titrated, usually from 92.2 µM), inactives show at the top dose activity change, negative = less growth, usual class: inhibitors; actives 0.21% (n = 360,000); active means well fitted falling curve with a large enough effect; inconclusive means small, poorly fitted or top-dose-only effect; inactive means no such curve, though single readings can be large or run the other way; further: nearly all actives have a fitted effect of over 50% in size
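Fission yeast RE007 carrying one integrated HIV-1 vpr copy, seeded at OD 0.01 in PMG+AL medium with 23 nL pinned compound. Grown 24 h at 30 degrees; viability read by BacTiter-Glo luminescence after 5 min.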
AMA1-RON2 inh – qHTS for Inhibitors of AMA1-RON; Towards Development of Antimalarial Drug Lead: Primary Screen; Plasmodium falciparum AMA1 (3D7) - RON2 peptide interaction; AlphaScreen AMA1-biotinylated RON2 peptide binding; Potency, µM (titrated, usually from 58.2 µM), inactives show at the top dose activity change, negative = inhibition, hits mostly inhibitors; actives 0.2% (n = 360,000); AID 720542, 2013;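 further: 0% = vehicle wells and -100% = peptide control; nearly all actives have a fitted effect of over 45% in size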
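AMA1 (3D7) with his tag at 25 nM final met compounds first, then biotinylated RON2 peptide at 25 nM; detection used donor plus acceptor beads, 10 µg/mL apiece, read by AlphaScreen after 30 min at room temperature.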
* hit, by the source's call; [ ] = remark or other dose. Unless noted, the call rests on the fitted dose curve; in most records, active means well fitted curve in the direction sought with a large enough effect; inconclusive means small, poorly fitted or top-dose-only effect, or another doubt; inactive means no such curve, though single readings can be large; an effect the other way counts as inactive or inconclusive. Unless noted, on the % scale 0 is the no-effect control and ±100 the full control effect; potency means the concentration at half of the fitted maximal effect.

For O=C(CC1C(=O)NCCN1Cc1ccc(-c2ccccc2)cc1)NCc1ccccc1 (centres undefined) the results were Tb PYK inh -10%, Sm TGR block inconclusive, LmPK inhibitor 0%, RE007 growth inh -10% and AMA1-RON2 inh 8%.
Screening N#Cc1c(-c2ccc(F)cc2)cc(-c2cccnc2)nc1N returned Tb PYK inh 0%, Sm TGR block -3%, LmPK inhibitor -2%, RE007 growth inh 13% and AMA1-RON2 inh 24%.
Screening CCOc1ccc(CCNC(=O)c2cc3c(=O)n(CC)c4ccccc4c3s2)cc1OCC returned Tb PYK inh 6% and Sm TGR block 0%.
Screening CCCNC(=O)c1ccc2snnc2c1 returned Tb PYK inh -4%, Sm TGR block -3%, LmPK inhibitor 0%, RE007 growth inh -5% and AMA1-RON2 inh 1%.
For COc1ccc(CCNC(=O)NCc2noc3ccc(C)cc23)c(OC)c1 the results were Tb PYK inh 0% and Sm TGR block -8%.
COc1ccc(NC(=O)c2cc3c(=O)n(Cc4cccnc4)ccc3nc2C)c(OC)c1 was read as Tb PYK inh -1% and Sm TGR block -4%.
CCOC(=O)C1=NN(C(C)=O)C2(CC(=O)N(c3cc(C)cc(C)c3)C2=O)C1 (centres undefined) was read as Tb PYK inh 5%, Sm TGR block -10%, LmPK inhibitor 1%, RE007 growth inh -4% and AMA1-RON2 inh 25%.
For S=c1[nH]nc(-c2ccco2)n1-c1cccc2ccccc12 the results were Tb PYK inh 2.8µM*, Sm TGR block inconclusive, LmPK inhibitor 7.9µM*, RE007 growth inh 2% and AMA1-RON2 inh 0%.
`O=c1oc2ccccc2c2c1C1O[C@](c3ccsc3)(Cc3c1ccc1ccccc31)O2` gave Sm TGR block 8.9µM* and LmPK inhibitor -9%[11.5 µM].
CCOC(=O)C(NS(=O)(=O)c1ccccc1)(C(F)(F)F)P(=O)(OC(C)C)OC(C)C (centres undefined) was read as Tb PYK inh -3%, Sm TGR block 35µM*, LmPK inhibitor 8%, RE007 growth inh 1% and AMA1-RON2 inh 1%.
O=C(CC1C(=O)N(c2ccccc2)C(=O)N1Cc1ccco1)Nc1ccccc1 (centres undefined) was read as Tb PYK inh 2%, Sm TGR block inconclusive, LmPK inhibitor -3%, RE007 growth inh 2% and AMA1-RON2 inh -17%.
Screening Cc1ccc(-n2nnc(-c3nccn3C)n2)cc1 returned Tb PYK inh inconclusive, Sm TGR block 0%, LmPK inhibitor 14µM*, RE007 growth inh inconclusive and AMA1-RON2 inh -1%.
Cc1c(Cl)cccc1NC(=O)CNC(=O)CCS(=O)(=O)c1ccc(F)cc1 was read as Tb PYK inh -1%, Sm TGR block 45µM*, RE007 growth inh 10% and AMA1-RON2 inh 1%.
Screening Cc1ccc2c(c1C)-c1c(ccc(C)c1C)C(=O)C2=O returned Tb PYK inh 1%, RE007 growth inh 45µM* and AMA1-RON2 inh -29%.
For CCN(CC(=O)Nc1c(F)cccc1F)C(=O)c1ccc(N2CCOCC2)c([N+](=O)[O-])c1 the results were Tb PYK inh 1%, Sm TGR block 45µM*, RE007 growth inh 6% and AMA1-RON2 inh -9%.
Screening CC(C)N(Cc1ccccc1)C(=O)Cn1ncc2c([nH]c3ccccc32)c1=O returned Tb PYK inh 3% and Sm TGR block 0%.
Cc1c(N=NC2=C(O)CC(C)(C)CC2=O)c(=O)n(-c2ccccc2)n1C was read as Tb PYK inh -12%, Sm TGR block 13µM*, LmPK inhibitor -13%, RE007 growth inh -3% and AMA1-RON2 inh 128%.
For COc1ccc(S(=O)(=O)NCCc2cn3ccsc3n2)cc1OC the results were Tb PYK inh 0% and Sm TGR block 40µM*.
For COc1ccc(C2C(C#N)=C(N)Oc3c2oc(CO)cc3=O)cc1 (centres undefined) the results were Tb PYK inh 0%, Sm TGR block -4%, LmPK inhibitor -5%[11.5 µM], RE007 growth inh 2% and AMA1-RON2 inh 8%.
CCOC(=O)C1CCN(C(=O)C2CCN(S(=O)(=O)c3c(C)noc3/C=C/c3ccc(C)cc3)CC2)CC1 was read as Tb PYK inh -2% and Sm TGR block 7%.
Screening CCSc1nc(N)c(C#N)c(-c2ccco2)c1C#N returned Tb PYK inh 7%, Sm TGR block -14%, LmPK inhibitor 0%, RE007 growth inh 12% and AMA1-RON2 inh 2%.
Screening O=C1/C(=C\Nc2ccc(Cl)cc2)CCN1c1ncccn1 returned Tb PYK inh -24%, Sm TGR block 16µM*, LmPK inhibitor -11%, RE007 growth inh -7% and AMA1-RON2 inh 1%.
`Cc1ccc(-c2nc(CS(=O)CC(=O)NC(C)CCc3ccccc3)c(C)o2)cc1` (centres undefined) gave Tb PYK inh 0%, Sm TGR block 8.9µM*, LmPK inhibitor 2%, RE007 growth inh 6% and AMA1-RON2 inh -6%.
`Cc1cc(N2C(=O)CC(N3CCN(C(c4ccccc4)c4ccccc4)CC3)C2=O)no1` (centres undefined) gave Tb PYK inh -14%, Sm TGR block 45µM*, LmPK inhibitor 0%, RE007 growth inh -26% and AMA1-RON2 inh 0%.
Screening Cc1cccc(C)c1NC(=O)CCS(=O)(=O)c1cccc2nonc12 returned Tb PYK inh 7%, Sm TGR block -1%, LmPK inhibitor 14%, RE007 growth inh 3% and AMA1-RON2 inh -10%.
COc1ccc2[nH]cc(C(=O)CN(C)CCc3ccc(OC)c(OC)c3)c2c1 was read as Tb PYK inh -7%, Sm TGR block 13µM*, LmPK inhibitor 3%, RE007 growth inh -6% and AMA1-RON2 inh 3%.
For C=CCNC(=S)Nc1ccc(C(N)=O)cc1 the results were Tb PYK inh 4%, Sm TGR block inconclusive, LmPK inhibitor 3%, RE007 growth inh -17% and AMA1-RON2 inh -12%.
Cc1cc(=O)oc2cc(OCC(=O)NCCCN3CCCC3=O)c(Cl)cc12 was read as Tb PYK inh 0%, Sm TGR block 79µM*, LmPK inhibitor -8%, RE007 growth inh -10% and AMA1-RON2 inh 0%.
CC[C@@H]1[C@H]2CCCC(=O)N3CC[C@@H](C[C@@H]1OC(=O)NCc1ccccc1)[C@@H]23 was read as Tb PYK inh inconclusive, Sm TGR block 35µM*, LmPK inhibitor -3%, RE007 growth inh 5% and AMA1-RON2 inh 1%.
For COc1cc(NC(=S)NCc2ccco2)cc(OC)c1OC the results were Tb PYK inh -4%, Sm TGR block -35%, LmPK inhibitor 1%, RE007 growth inh 13% and AMA1-RON2 inh 11%.

Screening results from PubChem.
